Experimental findings from the supplement of paper PMC10681739 are described below.

The target in test [1] is T1, ETS1 (UniProt P14921).
T1 sequence: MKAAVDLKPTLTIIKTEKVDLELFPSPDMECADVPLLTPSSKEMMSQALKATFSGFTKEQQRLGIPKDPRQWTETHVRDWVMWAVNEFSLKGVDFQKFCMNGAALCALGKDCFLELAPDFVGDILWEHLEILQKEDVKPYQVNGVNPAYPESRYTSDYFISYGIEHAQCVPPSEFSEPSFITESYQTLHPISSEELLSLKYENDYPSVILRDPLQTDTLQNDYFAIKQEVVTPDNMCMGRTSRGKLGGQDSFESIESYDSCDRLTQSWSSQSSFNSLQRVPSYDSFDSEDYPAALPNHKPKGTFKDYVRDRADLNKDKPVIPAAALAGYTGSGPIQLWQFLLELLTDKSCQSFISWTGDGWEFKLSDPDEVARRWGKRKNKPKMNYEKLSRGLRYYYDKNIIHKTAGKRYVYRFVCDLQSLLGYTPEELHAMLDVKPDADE
The test is described as follows: ETS1 binding intensity (PBM fluorescence), ETS1 alone (arbitrary fluorescence units); higher = stronger binding. The following applies: ETS1 concentration 1 nM; RUNX1 concentration 0 nM.

In test [2] the target is RUNX1 (UniProt Q01196). Put plainly: RUNX1 binding intensity (PBM fluorescence), RUNX1 alone (arbitrary fluorescence units); higher = stronger binding. The following applies: RUNX1 concentration 2 nM; ETS1 concentration 0 nM. The method, then:
(§1)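 Cooperative gcPBM on 36-bp genomic probes with neighbouring ETS1 and RUNX1 sites. Recombinant human RUNX1 (2 nM) was incubated alone or with ETS1 (25 nM) and detected with anti-RUNX1 antibody plus Alexa488 secondary. Values are medians over 4 replicate spots; the RUNX1+ETS1 data were normalised to the RUNX1-only data. The probes sit in constant array flanks that are not printed.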

Test [3] deals with T1, ETS1. The test is described as follows: ETS1 binding intensity (PBM fluorescence) in presence of RUNX1, normalised to ETS1-only experiment (arbitrary fluorescence units); higher = stronger binding. The conditions noted are these: ETS1 concentration 1 nM; RUNX1 concentration 25 nM.
Test [4] concerns the target RUNX1 (UniProt Q01196). The test is described as follows: RUNX1 binding intensity (PBM fluorescence) in presence of ETS1, normalised to RUNX1-only experiment (arbitrary fluorescence units); higher = stronger binding. The following applies: RUNX1 concentration 2 nM; ETS1 concentration 25 nM. How it is done: as §1
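Throughout, for RUNX1 binding intensity (PBM fluorescence) in presence of ETS1, normalised to RUNX1-only experiment: Full-length recombinant human ETS1 or RUNX1 bound to double-stranded 36-bp genomic probes on microarrays, detected by protein-specific primary antibody and Alexa488 secondary, spot fluorescence as median of four replicate spots.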
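Throughout, for RUNX1 binding intensity (PBM fluorescence), RUNX1 alone: Full-length recombinant human RUNX1 bound to double-stranded 36-bp genomic probes on a high-density microarray, scored as Alexa488 fluorescence per spot via anti-RUNX1 antibody, median of four replicate spots.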

Sequence of RUNX1 (Q01196 whole entry): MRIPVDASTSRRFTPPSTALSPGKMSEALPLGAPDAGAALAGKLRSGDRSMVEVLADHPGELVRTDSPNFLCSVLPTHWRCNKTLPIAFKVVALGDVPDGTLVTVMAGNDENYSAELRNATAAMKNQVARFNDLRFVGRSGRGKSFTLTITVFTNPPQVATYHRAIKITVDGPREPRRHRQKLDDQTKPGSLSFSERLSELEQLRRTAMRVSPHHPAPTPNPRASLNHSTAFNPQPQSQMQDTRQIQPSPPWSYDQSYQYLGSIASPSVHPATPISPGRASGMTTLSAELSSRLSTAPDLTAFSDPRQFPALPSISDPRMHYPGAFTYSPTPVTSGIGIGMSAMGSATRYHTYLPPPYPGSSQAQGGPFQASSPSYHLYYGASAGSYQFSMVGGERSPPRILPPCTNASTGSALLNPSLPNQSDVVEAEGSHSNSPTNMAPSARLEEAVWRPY

As for GGGATCTACTTCCTCTCTCGGCCGCGGCCGCAGCAC, the figures for the ETS1 binding intensity with ETS1 [1] and with ETS1 [3] were 790 and 1150, respectively. Also, the RUNX1 binding intensity came out at 792 with RUNX1 [2] and 1730 with RUNX1 [4].
In the same order, the values of ACGTTTCGGGGTTTCCGGGCCAGCGGTTTCGGGCGC are 702, 1140, 937 and 2050.
Regarding GTGGCGAAAGTGCGGATGCGAAACCGCTGGCTCGGC, the figures for the ETS1 binding intensity with ETS1 [1] and with ETS1 [3] were 587 and 1060, respectively. Also, the RUNX1 binding intensity with RUNX1 [2] was 782; with RUNX1 [4], 881.
Regarding GGGCTCGGGGAGGAAGCGGTGGTTTCTCTTTGAAGC, the ETS1 binding intensity was found to be 696 with ETS1 [1] and 907 with ETS1 [3]. Further, the RUNX1 binding intensity with RUNX1 [2] was 729; with RUNX1 [4] it was 970.
As for TTTACAGGAAATTACAGGGGTTAAACCAAACCACAA, the ETS1 binding intensity stood at 986 with ETS1 [1] and 1140 in the test with ETS1 [3]. Also, the RUNX1 binding intensity with RUNX1 [2] is 941; with RUNX1 [4], 1820.
Consider TTGTCGGGTATGGGATGTGGGCAGAGAGTATGATGG, for which the ETS1 binding intensity is 604 with ETS1 [1] and 835 in the test with ETS1 [3]. For the same sequence, the RUNX1 binding intensity is 866 with RUNX1 [2] and 797 with RUNX1 [4].
Regarding CACTTCCCCCAGCCTCTCTTTTTAATACCACAATAG, the ETS1 binding intensity was found to be 634 with ETS1 [1] and 876 with ETS1 [3]. Also, the RUNX1 binding intensity with RUNX1 [2] is 3520; in the test with RUNX1 [4], 3290.
The matching figures for GAAATGAAGGCCGGATGTCAGTAACCACAAACGAGC: 7620, 47500, 1040 and 11000.
With CTAAGCAGAGGCCGGAAGCGGTGGTTTTTAGCGGCT, the results for the ETS1 binding intensity in the test with ETS1 [1] and with ETS1 [3] were 10200 and 20400, respectively. The RUNX1 binding intensity in the test with RUNX1 [2] was found to be 677; in the test with RUNX1 [4] it was 2090.
As to TTCTGCTACATCCTGCCCACTCCCTGTGGCTTCCAC, the results for the ETS1 binding intensity in the test with ETS1 [1] and in the test with ETS1 [3] were 1090 and 1060, respectively. For the same sequence, the RUNX1 binding intensity with RUNX1 [2] came out at 1380; with RUNX1 [4], 3270.
In the same order, the values of GTTAGAGGAAGAGGAAGCGGTCAAGAGATCGTCACA are 956, 1280, 766 and 1810.
The matching figures for TGAGAAAGCTATTTCCGCCCACAAAGAGGCAAGTCT: 1420, 1370, 763 and 1570.
The matching figures for TCAGGGGAGCGAGCAGGAAGTGGTAAGATTTGATAG: 3680, 7210, 696 and 1230.
For AGCCACATCCTGGACAAAAGCTGTGGTCTAGTAACC, the ETS1 binding intensity was 430 with ETS1 [1] and 556 with ETS1 [3]. Moreover, the figures for the RUNX1 binding intensity with RUNX1 [2] and in the test with RUNX1 [4] were 911 and 2020, respectively.
